In the library only some 2.4% were active in any assay of this set; here they are far more common.
ULK1 primary = ULK1 kinase inhibitors, primary screen, biochemical, AlphaScreen; actives 1.9% (n = 30,000); AlphaScreen Atg13 phosphorylation by ULK1, luminescence; inhibition, % at 5.96 µM; in the data active means inhibition above about 43%;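 further: 0% = median of compound wells and 100% = no enzyme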
Target sequence (O75385 whole entry, looked up): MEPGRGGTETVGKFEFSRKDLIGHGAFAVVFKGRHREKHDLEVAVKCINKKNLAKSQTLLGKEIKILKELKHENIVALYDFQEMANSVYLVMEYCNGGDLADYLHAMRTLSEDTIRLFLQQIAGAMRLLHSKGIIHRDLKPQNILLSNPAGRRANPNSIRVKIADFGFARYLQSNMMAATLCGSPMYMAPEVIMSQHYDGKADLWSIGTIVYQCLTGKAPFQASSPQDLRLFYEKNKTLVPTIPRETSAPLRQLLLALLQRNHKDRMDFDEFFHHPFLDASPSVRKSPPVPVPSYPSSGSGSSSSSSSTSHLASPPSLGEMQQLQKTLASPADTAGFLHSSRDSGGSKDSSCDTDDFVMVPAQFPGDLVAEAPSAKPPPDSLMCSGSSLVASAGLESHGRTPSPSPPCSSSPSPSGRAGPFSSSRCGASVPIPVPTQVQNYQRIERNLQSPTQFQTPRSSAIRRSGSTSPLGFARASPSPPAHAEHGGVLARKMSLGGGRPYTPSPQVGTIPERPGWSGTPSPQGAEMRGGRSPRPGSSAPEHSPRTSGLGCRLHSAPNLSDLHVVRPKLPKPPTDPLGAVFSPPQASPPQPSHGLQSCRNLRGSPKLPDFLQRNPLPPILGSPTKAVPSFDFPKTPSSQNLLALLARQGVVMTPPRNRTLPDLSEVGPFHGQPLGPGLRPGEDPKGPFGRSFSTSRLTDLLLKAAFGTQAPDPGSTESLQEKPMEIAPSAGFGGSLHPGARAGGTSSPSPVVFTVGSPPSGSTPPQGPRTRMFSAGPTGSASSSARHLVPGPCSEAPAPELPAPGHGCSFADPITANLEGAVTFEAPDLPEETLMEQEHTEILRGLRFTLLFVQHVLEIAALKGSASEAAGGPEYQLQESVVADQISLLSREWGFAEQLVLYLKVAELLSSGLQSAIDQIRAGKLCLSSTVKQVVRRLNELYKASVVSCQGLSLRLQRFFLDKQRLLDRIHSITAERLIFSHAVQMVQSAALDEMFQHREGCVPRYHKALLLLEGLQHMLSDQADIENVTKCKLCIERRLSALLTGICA
ASK1 inh = ASK1 kinase inhibitors, primary screen, biochemical, AlphaScreen. actives 0.99% (n = 22,000). AlphaScreen MKK6 phosphorylation by ASK1, luminescence. AID 1159602, 2016. Mitogen-activated protein kinase kinase kinase 5 (Homo sapiens), Q99683. inhibition, % at 7.44 µM; in the data active means inhibition above about 35%;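 further: 0% = median of compound wells and 100% = no enzyme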
* marks the source's active call; other numbers are inactive results; x = not tested or not shown.

SMILES	ULK1 primary	ASK1 inh
Nc1cccc(-c2nc(NCc3cccnc3)c3[nH]cnc3n2)c1	68.9*	-11.8
C=C(NC(=O)C(=C)NC(=O)c1csc(C2=NC3c4csc(n4)C4NC(=O)c5csc(n5)C(C(C)(O)C(C)O)NC(=O)C5CSC(=N5)C(=CC)NC(=O)C(C(C)O)NC(=O)c5csc(n5)C3(CC2)NC(=O)C(C)NC(=O)C(=C)NC(=O)C(C)NC(=O)C(C(C)CC)NC2C=Cc3c(C(C)O)cc(nc3C2O)C(=O)OC4C)n1)C(N)=O (stereo unspecified)	42.8*	x
COc1ccc(C(=O)c2oc3ccc(NC(C)=O)cc3c2C)cc1	57.5*	x
CCCNc1ncnc2c1nc(-c1c(C)nn(C)c1C)n2C(C)C	11.5	7.1
Cn1cc(-c2nc(Nc3ccc(-n4cnc(N5CCC(O)CC5)n4)cc3)ncc2F)cn1	58.3*	-39.8
CC(C)n1c(Nc2ncccn2)nc2c(NCc3ccccc3)ncnc21	12.4	-5.8
COc1cc2nc(Nc3ccc(N4CCOCC4)cc3)nc(Nc3ccc(OCCN4CCCCC4)cc3)c2cc1OC	-7.5	48.9*
Cc1cc(Nc2ccccc2)nc(Nc2ccc(N3CCOCC3)cc2)n1	-3.7	19.0
N#Cc1cc(-c2ccnc(Nc3ccc(N4CCNCC4)cc3)n2)cc(N2CCOCC2)c1	92.7*	34.0
N#C/C(=C\c1ccc(OCC(=O)NCc2ccco2)cc1)C(=O)Nc1ccc(F)cc1	-4.7	x
Clc1cc(Nc2ccncc2)ncn1	-3.5	-19.0
CNC(=O)c1ccccc1Nc1cc(Nc2ccc3[nH]c(=O)oc3c2)ncc1C(F)(F)F	79.0*	-9.8
NC(=O)c1ccc(-c2cccc(C(=O)NC3CC3)c2)cc1	-16.4	-20.0
c1cncc(CNc2nc(-c3ccc(N4CCOCC4)nc3)nc3nc[nH]c23)c1	58.5*	-1.5
COc1cccc(CNC(=O)c2cnn3cc(-c4cn[nH]c4)ccc23)c1	-3.0	5.7
COc1ccc(S(=O)(=O)/N=C2\C=CC(=O)C(Cl)=C2)cc1	44.1*	x
CC(C)n1c(Nc2cnccn2)nc2c(NCc3ccccc3)ncnc21	13.1	7.4
O=C(Cc1cn(-c2ccc(N3CCN(Cc4ccc5c(c4)OCO5)CC3)nn2)c2ccccc12)Nc1ccccc1	-0.3	-2.2
CCCNC(=O)C(=O)Nc1nc(-c2ccccc2)cs1	-4.2	x
FC(F)(F)c1ccc(Cn2cnc3c(Nc4ccc(N5CCOCC5)cc4)nc(Nc4ccc(N5CCOCC5)cc4)nc32)cc1	0.5	21.6
c1ccc(CN2CCC(Nc3nc(NCc4cccnc4)nc4c3ncn4-c3ccsc3)CC2)cc1	-3.5	-13.3
CCN(CC)C(=O)C1CCCN(c2nc(Nc3ccc(N4CCOCC4)cc3)c3ncn(CCN4CCCC4=O)c3n2)C1 (stereo unspecified)	1.5	2.8
CC1C(=O)Nc2cc(S(C)(=O)=O)ccc2N1C(=O)Cc1ccccc1 (stereo unspecified)	1.6	x
C[C@H]1c2cccc(O)c2C(O)=C2C(=O)[C@]3(O)C(O)=C(C(N)=O)C(=O)[C@@H](N(C)C)[C@@H]3[C@@H](O)[C@@H]21	52.0*	x
Cc1c[nH]c(=O)c2cccc(S(=O)(=O)N3CCCNC[C@@H]3C)c12	47.2*	0.1
SMILES	ULK1 primary	ASK1 inh
CC(C)n1cnc2c(Nc3ccc4c(c3)OCO4)nc(Nc3cnccn3)nc21	48.8*	1.1
CC(=O)c1ccc(Nc2nccc(-c3ccc(NS(C)(=O)=O)cc3)n2)cc1	55.1*	-22.4
CC(=O)c1cccc(-c2nc(NCc3cccc(C(F)(F)F)c3)c3ncn(Cc4ccc(C(F)(F)F)cc4)c3n2)c1	-11.9	5.1
c1cc(Nc2cc(Nc3ccc(N4CCOCC4)cc3)ncn2)ccn1	82.4*	2.4
c1ccc(CNc2cc(Nc3ccncc3)ncn2)cc1	20.1	-15.7
CC(C)OC(=O)N(CCOC(=O)Nc1ccccc1)CCOC(=O)Nc1ccccc1	-24.2	x
Cc1cnc(Nc2ccc(-n3ccnc3)cc2)nc1NCc1ccccc1	6.2	12.8
Cc1cc(NCCN(C(C)C)C(C)C)nc(N2CCN(c3ccccn3)CC2)n1	4.3	-0.7
CN(C)c1cccc(Nc2nc(NCCO)c3ncn(Cc4ccc(C(F)(F)F)cc4)c3n2)c1	53.7*	7.5
Cc1cc(Nc2ccccc2)nc(-c2ccc(C(=O)N3CCN(C)CC3)cc2)n1	3.0	-9.9
O=C(NCCN1CCOCC1)c1ccnc(NCc2ccc3c(c2)OCO3)c1	0.3	-7.0
Cc1nc(C)n(-c2ccc(Nc3nccc(-c4cc(F)cc(-c5cnn(C)c5)c4)n3)cc2)n1	-5.9	31.2
COc1cc(Nc2ccnc(-c3ccc(N4CCOCC4)nc3)n2)cc(OC)c1OC	73.6*	8.5
COc1cc(Nc2nc(-c3ccc(N4CCOCC4)nc3)nc3nc[nH]c23)cc(OC)c1OC	-9.3	7.5
Oc1ccc(CCNc2nc(NC3CCN(Cc4ccccc4)CC3)nc3c2ncn3-c2ccsc2)cc1	-11.6	14.9
COC1=C(N)C(=O)c2nc(-c3nc(C(=O)O)c(C)c(-c4ccc(OC)c(OC)c4O)c3N)ccc2C1=O	83.7*	x

From PubChem
